Screening results deposited in PubChem by National Center for Advancing Translational Sciences (NCATS).
Hits are enriched below; roughly 7.4% of the tested compounds scored in any of these assays.
CRE Fsk mod = modulators of forskolin-stimulated CRE signaling in CHO cells | CHO CRE-bla reporter (cAMP response element driving beta-lactamase), forskolin EC10, beta-lactamase ratio | Potency, µM (series often up to 38.2 µM), usual class: activators | 2.5% of 71,000 active; active = well fitted activation curve with a large enough effect in the signal ratio, with a control signal flat, not every such curve was filed as active; inconclusive = small, poorly fitted or top-dose-only effect, or effect the other way, or a change in a side signal; the % refers to the signal ratio
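qHTS titration format; CRE-bla CHO reporter; stimulus EC10 NKH 477, a water-soluble forskolin. Read: CCF4 460/530 nm ratio. Potency expressed as AC50 for activators or inhibitors.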
TSHR agonist = TSH receptor (human) agonism | P16473 | HEK293-CNG-TSHR cells (CNG channel as cAMP sensor), membrane potential dye, cAMP | Potency, µM (doses to about 57.1 µM), hits mostly activators | 0.48% of 73,000 active | AID 926; active = well fitted activation curve with a large enough effect in the main read-out, with a control signal flat, not every such curve was filed as active; inconclusive = small, poorly fitted or top-dose-only effect, or a change in a side signal; inactive = no such curve, though single readings can be large or run the other way; reference of the percent scale not stated here;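 note: the control signal comes from parental cells without the receptor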
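HEK 293 cells stably expressing TSHR and a modified CNG channel, with CNG-only parental cells as counterscreen, were preloaded 60 min at room temperature with membrane potential dye containing 100 uM RO 20-1724. Compound exposure was 30 min, and depolarization was read as fluorescence at 590 nm.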
ERK AVP block = inhibitors of vasopressin-stimulated ERK signaling pathway. HEK293-V1b, vasopressin-stimulated pERK AlphaScreen. Potency, µM (series often up to 57.5 µM), hits mostly inhibitors. 0.99% of 72,000 active. AID 995; note: nearly all actives have a fitted effect of over 55% in size
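HEK293 cells stably expressing V1b receptor, seeded overnight in 1% FBS, were treated with compounds for 30 min at 37C, then stimulated 5 min with 25 nM vasopressin; phospho-ERK read by AlphaScreen SureFire after lysis.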
Tau filament bind = binds recombinant human tau filaments; 2% of 71,000 active; P10636; Potency, µM (doses to about 57.1 µM); recombinant tau filaments, thioflavin S fluorescence, 15 h; filaments grown with octadecylsulfate alongside compound;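 note: actives lower thioflavin S fluorescence by blocking filaments or displacing dye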
Target sequence (P10636 whole entry, looked up): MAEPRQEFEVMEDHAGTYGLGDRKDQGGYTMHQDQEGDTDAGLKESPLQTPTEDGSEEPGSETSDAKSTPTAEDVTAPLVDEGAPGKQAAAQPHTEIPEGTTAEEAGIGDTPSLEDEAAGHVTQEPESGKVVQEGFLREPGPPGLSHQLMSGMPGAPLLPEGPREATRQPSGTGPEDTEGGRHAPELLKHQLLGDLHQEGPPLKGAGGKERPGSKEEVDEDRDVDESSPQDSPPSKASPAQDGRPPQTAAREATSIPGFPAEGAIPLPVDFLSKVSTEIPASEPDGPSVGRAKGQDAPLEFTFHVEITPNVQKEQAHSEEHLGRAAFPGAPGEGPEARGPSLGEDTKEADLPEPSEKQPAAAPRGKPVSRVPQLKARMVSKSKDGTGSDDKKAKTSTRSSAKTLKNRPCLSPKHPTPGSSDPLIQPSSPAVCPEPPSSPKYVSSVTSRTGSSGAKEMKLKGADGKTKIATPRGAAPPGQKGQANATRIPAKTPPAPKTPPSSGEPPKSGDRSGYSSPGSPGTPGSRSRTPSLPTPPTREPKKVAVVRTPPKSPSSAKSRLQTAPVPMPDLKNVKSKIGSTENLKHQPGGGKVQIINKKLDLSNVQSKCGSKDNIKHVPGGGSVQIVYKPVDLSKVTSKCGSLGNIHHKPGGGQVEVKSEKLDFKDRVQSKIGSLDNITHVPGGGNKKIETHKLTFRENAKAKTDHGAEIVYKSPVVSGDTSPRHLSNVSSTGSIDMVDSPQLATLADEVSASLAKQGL
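His-tagged recombinant human tau (exons 2, 3 and 10 included), 1 uM, was induced to fibrillize by 30 uM sodium octadecylsulfate with compound present. After 15 h at 37 C, thioflavine S fluorescence (ex 450, em 510 nm) was read.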
HEK293 cAMP ctrl = raises cAMP in parental HEK293 cells, TSHR agonist counter-screen; Potency, µM (highest dose often 57.1 µM), actives largely listed as activators; parental HEK293 CNG cAMP sensor, membrane potential fluorescence; 2.5% of 73,000 active; note: nearly all actives have a fitted effect of over 55% in size
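Counterscreen for endogenous-receptor signalling: CNG-channel HEK 293 cells report cAMP rise by membrane depolarization. After 60 min dye equilibration with 100 uM RO 20-1724, compounds incubated 30 min before bottom-read fluorescence at 590 nm.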
A number is an active result; 0 = inactive; ? = inconclusive; - = no result shown; ! = not confirmed by another sample; [ ] = remark or other dose. Unless noted, calls come from the whole dose curve; as a rule, active = well fitted curve in the direction sought with a large enough effect; inconclusive = small, poorly fitted or top-dose-only effect, or another doubt; inactive = no such curve, though single readings can be large; an effect the other way counts as inactive or inconclusive.

SMILES	CRE Fsk mod	TSHR agonist	ERK AVP block	Tau filament bind	HEK293 cAMP ctrl
COc1ccc(CNC(=O)CSc2nnnn2-c2ccccc2)cc1	0	0	?	0	0
CC1CC(N(C(=O)c2ccco2)c2ccccc2)c2ccccc2N1 (configuration not stated)	0	13µM	0	0	0
CCOC(=O)C1=C(C)Nc2nc(SC)nn2C1c1ccc(C(=O)OC)cc1 (configuration not stated)	?	16µM	0	0	0
COc1ccc(C)cc1NC(=O)CN(Cc1nnc(-c2ccc(Cl)cc2)o1)C1CCCC1	0	?	0	0	16µM
Cc1ccc(C(=O)OCc2cc3ccccc3[nH]c2=O)cc1	?	0	0	0	0
Cc1nc(SCC(=O)Nc2ccc(C)c(F)c2)c2oc3ccccc3c2n1	0.63µM	?	0	0	?
CC(C)CCC[C@@H](C)[C@@H]1CC[C@@H]2[C@H]3CC[C@H]4C[C@@H](N)CC[C@@]4(C)[C@@H]3CC[C@]21C	0[7.6 µM]	0[11.4 µM]	0[11.5 µM]	0[11.4 µM]	0[11.4 µM]
O=[N+]([O-])c1ccc(Nc2nc3ccccc3s2)cc1	0[7.6 µM]	0[11.4 µM]	0[11.5 µM]	4µM	0[11.4 µM]
Cc1cc2cc(CN(Cc3ccc4c(c3)OCO4)C(=O)c3cnccn3)c3nnnn3c2cc1C	?	?	0	0	31.6µM
O=c1c(CCc2ccccc2)nc2cnc(N3CCNCC3)nc2n1CCc1ccccc1	?	0	?	0	0
O=S(=O)(N1CCCCC1)n1c(Cc2ccccc2)nc2ccccc21	0	?	0	0	31.6µM
COc1ccc(-n2c(C)nc3c(cnn3-c3ccc(C)c(C)c3)c2=O)cc1	0	0	?	0	0
CC(=O)Nc1cccc(NC(=O)CSc2ncc(-c3ccc(Cl)cc3)n2Cc2ccco2)c1	?	?	0	0	25µM
CN1CCN(c2ncc3nc(-c4ccc(F)cc4)c(=O)n(Cc4cccs4)c3n2)CC1	?	0	20µM	0	0
O=C(O)CCCCn1cnc2c(=S)nc[nH]c21	0[7.6 µM]	0[11.4 µM]	0[11.5 µM]	0[11.4 µM]	0[11.4 µM]
COc1ccc(O[C@H]2C=C[C@@H](c3ccccc3)O[C@@H]2CON=C(C)C)cc1	-	0[11.4 µM]	0[11.5 µM]	-	0[11.4 µM]
CCn1c(SCC(=O)NCc2ccco2)nc2cccnc21	?	0	0	0	0
COC(=O)c1c(C(=O)OC)c2oc3ccccc3n2c1Cl	12.6µM	0	0	0	0
Cn1cccc1C(=O)N1CCC[C@@]2(CCN(Cc3ccc(C#N)cc3)C2)C1	0	0	0	0	0
Cc1ccc(NC(=O)NCCCN2CCOCC2)cc1	0	0	0	0	0
COc1cc(OC)c(C2N(c3ccc(Cl)cc3)C(=O)C3CCCN32)cc1OC (configuration not stated)	0	0	?	20µM	0
COCCNS(=O)(=O)c1cc(-c2nn(C)c(=O)c3ccccc23)ccc1C	13µM	0	0	0	0
CCC(c1nnnn1Cc1ccc(F)cc1)N1CCN(C2CCCCC2)CC1 (configuration not stated)	0	?	0	0	0.63µM
CCOC(=O)c1cnc(-n2nc(C)cc2C)nc1N1CC(C)OC(C)C1 (configuration not stated)	?	0	0	0	0
CC1CCN(CCNC(=O)C2CCCN(S(=O)(=O)c3cccc4nonc34)C2)CC1 (configuration not stated)	0	0	0	0	0
SMILES	CRE Fsk mod	TSHR agonist	ERK AVP block	Tau filament bind	HEK293 cAMP ctrl
COC(=O)CNC(=O)[C@@]1(Cc2ccccc2)C=C[C@@H](C)N1C(=O)c1ccccc1	0	?	0	0	?
Cn1c(=O)c2c(SCC(=O)NCC3CCCO3)nc(-c3cccs3)nc2n(C)c1=O (configuration not stated)	0	0	-	0	0
O=C(CSc1nnc(-c2ccccc2)o1)c1nnc(-c2ccccc2)o1	?	0	0	4µM	0
c1ccc(CSCc2cn3ccsc3n2)cc1	0	?	0	0	?
Cc1cc(N2CCN(c3ccccc3)CC2)n2c(n1)nc1ccccc12	0	?	0	0	25µM
Cc1cc(NC(=O)CSc2nc3c(c(=O)n2Cc2ccccc2)SC(C)C3)no1 (configuration not stated)	?	?	-	0	?
CCCCCCn1c(SCCC)nc2c1c(=O)[nH]c(=O)n2C	0	0	?	0	0
O=C(Nc1ccc2c(c1)OCO2)C1CCCN(c2nc3ccccc3s2)C1 (configuration not stated)	?	0[11.4 µM]	0	12.6µM	0
NC(=O)[C@@H]1CCCN1Cc1ccc2c(c1)OCO2	0[7.6 µM]	0[11.4 µM]	0[11.5 µM]	0[11.4 µM]	0[11.4 µM]
COc1cccc(-n2nnc3c(=O)n(Cc4cccc(C)c4)cnc32)c1	10µM	0	-	0	0
CC1=C(C(=O)Nc2ccccc2)C(c2ccc(C)o2)n2c(s/c(=C\c3ccco3)c2=O)=N1 (configuration not stated)	?	0[11.4 µM]	0	2.51µM	0
CC(C)[C@@H](CC(=O)N[C@@H]1CCNC[C@H]1C(=O)N[C@H](CC(=O)N[C@@H](CCC(=O)O)CC(=O)O)Cc1ccccc1)NC(=O)C[C@H](CO)NC(=O)[C@@H]1CCCC[C@H]1N	0	?	-	0	?
CCOC(=O)C1CCN(S(=O)(=O)c2cccc(-c3cn4ccccc4n3)c2)CC1	?	-	?	0	0
Cc1noc(COc2ccc(OCc3nc(C)no3)cc2)n1	0	0	0	0.79µM	0
O=[N+]([O-])c1ccc2ncccc2c1CCc1c([N+](=O)[O-])ccc2ncccc12	?	?	0[11.5 µM]	0[11.4 µM]	?
O=C(N/N=C1/C[C@@H](O)[C@@H](O)[C@@H]2[C@H]3C(=O)N(c4ccc(F)cc4F)C(=O)[C@@H]3CC[C@@H]12)OCc1ccccc1	-	0[11.4 µM]	0[11.5 µM]	-	0[11.4 µM]
CC(C)C[C@@H](CC(=O)N[C@H](CC(=O)N[C@@H]1CCNC[C@H]1C(=O)N[C@H](CC(=O)N[C@@H](CCC(=O)O)CC(=O)O)Cc1c[nH]c2ccccc12)C(C)C)NC(=O)[C@@H]1CCCC[C@H]1N	0	?	-	0	?
COc1ccccc1N1CSC2=C(C#N)C(c3ccc(SC)cc3)CC(=O)N2C1 (configuration not stated)	0	0	0	25µM	0
c1ccc(CCc2nc(-c3cccnc3)no2)cc1	0	0	0	0	0
c1ccc(CCc2ccccc2-c2nc(-c3ccccn3)no2)cc1	?	?	0	0	25µM
CCCSC1=N/C(=C\C=C\c2ccco2)C(=O)S1	0	0	0	2µM	0
CCCN(CCC)S(=O)(=O)c1cccc(C(=O)Nc2ccc3c(c2)OCO3)c1	0	?	0	0	16µM
O=C(O)[C@@H]1[C@@H]2C[C@H]3c4[nH]c5ccccc5c4CCN3C[C@@H]2CC[C@@H]1O	0	?	0	0	?
O=C(O)CCCN1CCCCC1	0[7.6 µM]	0[11.4 µM]	0[11.5 µM]	0[11.4 µM]	0[11.4 µM]
CC(C)C[C@H](NC(=O)[C@@H](O)[C@@H](N)Cc1ccccc1)C(=O)O	0	?	0	0	?
C[C@@H](C(=O)O)[C@H]1C[C@]1(C)[C@H](NC(=O)OCc1ccccc1)c1ccccc1	0	?	0	0	?
Cc1cc(C)n2nc(SCC(=O)Nc3ccc(F)cc3)nc2n1	5µM	0	0	0	0
COC(=O)c1cc(COc2ccc3oc(C)c(C(=O)OC)c3c2)c(C)o1	5µM	?	0	0	16µM
C[C@@H]1C=C[C@](Cc2ccccc2)(C(=O)NCC2CC2)N1C(=O)c1ccccc1	0	?	0	0	15.8µM
